Compound activity as filed in PubChem.
An excerpt weighted towards active compounds, which were near 1.5% of everything screened.
IL2 activator = activators of IL-2; IL-2 activation reporter assay, cell-based qHTS; stimulated with anti-CD3/CD4/CD28 beads; in transgenic mouse T cells; activation, % (series mostly up to about 46 µM); 360,000 compounds, 0.065% hits; AID 652025; in the data active = activation above about 50%; inconclusive = mostly about 30% to 49%; also: 0% is about no effect
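Readout is EGFP and DsRed signal by fluorescent plate cytometry after 18 h at 37 degrees C. Transgenic mouse T cells (750/well) received compound for 60 min before bead stimulation (anti-CD3, anti-CD4, anti-CD28); memory T cells served as non-tolerant control.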
Integrin act MD = activators of alpha7 integrin expression for muscular dystrophy. alpha7betagal myoblasts, beta-gal FDG fluorescence, 48 h. Potency, µM (top dose mostly 38.3 µM), for inactives: at the top dose activation, most hits filed as activators. 350,000 compounds, 0.064% hits. AID 624291;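 also: potency is read from the fitted curve at half-maximal effect; 100% = response of the positive control SU9516; nearly all actives have a fitted effect of over 60% in size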
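alpha7betagal+/- myoblasts (passage 13, 250/well) treated 48 h at 37C with compounds at 1:260 dilution of DMSO stock. Lysed, then beta-galactosidase activity read as FDG fluorescence (ex 480/em 540) after 30 min, with pre-read for autofluorescence.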
Nrf2 activator = activates Nrf2 signaling; 410,000 compounds, 0.31% hits; Potency, µM (highest dose often 46.1 µM), for the others: top-dose activation, most hits filed as activators; AREc32 ARE-luciferase reporter (MCF7-derived line), luminescence, 24 h; AID 624171; also: potency is read from the fitted curve at half-maximal effect; % of control where 0% means no effect; nearly all actives have a fitted effect of over 65% in size
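For detection, Steady-Glo was added and plates sat 30 min at RT; before that, AREc32_Fluc cells grown overnight in OPTI-MEM/5% FBS had been treated with 23 nL compound for 24 hr at 37 deg C.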
ALOX12 inh = blocks human arachidonate 12S-lipoxygenase. P18054. 580,000 compounds, 1.1% hits. Potency, µM (titrated, usually from 108 µM), for the others: at the top dose activity change, negative = inhibition, usual class: inhibitors. purified 12hLO, xylenol orange hydroperoxide absorbance; also: potency is read from the fitted curve at half-maximal effect; % is scaled to controls: 0 for no effect and ±100 for the full control effect
Target sequence (P18054 whole entry, looked up): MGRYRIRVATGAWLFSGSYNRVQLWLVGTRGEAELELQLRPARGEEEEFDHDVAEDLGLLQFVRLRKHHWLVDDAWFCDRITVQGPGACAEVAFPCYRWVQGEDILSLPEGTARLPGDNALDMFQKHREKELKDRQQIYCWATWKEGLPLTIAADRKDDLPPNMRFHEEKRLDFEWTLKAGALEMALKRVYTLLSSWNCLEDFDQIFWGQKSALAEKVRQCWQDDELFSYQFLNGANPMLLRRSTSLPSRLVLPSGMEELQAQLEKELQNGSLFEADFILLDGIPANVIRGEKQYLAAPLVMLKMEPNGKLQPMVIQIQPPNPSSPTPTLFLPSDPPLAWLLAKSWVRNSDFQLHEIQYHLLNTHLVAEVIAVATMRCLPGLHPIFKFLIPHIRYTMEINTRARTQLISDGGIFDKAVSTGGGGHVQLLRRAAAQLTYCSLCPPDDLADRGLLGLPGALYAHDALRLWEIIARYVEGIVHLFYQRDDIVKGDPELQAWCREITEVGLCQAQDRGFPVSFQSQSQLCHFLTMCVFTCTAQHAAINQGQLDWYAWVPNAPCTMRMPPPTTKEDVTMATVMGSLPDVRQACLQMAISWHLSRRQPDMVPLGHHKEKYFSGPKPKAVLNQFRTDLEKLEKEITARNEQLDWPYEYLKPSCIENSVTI
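Hydroperoxide product was detected by ferrous iron/xylenol orange as the 573 to 405 nm absorbance ratio. Arachidonic acid at 40 uM (final) was turned over for 30 min at room temperature by 150 nM human 12hLO, pH 7.0 Hepes buffer, after 15 min compound preincubation.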
uPA generation = blocks generation of uPA at the cell surface; Potency, µM (doses to about 38.3 µM), without a hit: at the highest dose activity change, negative = inhibition, usual class: inhibitors; 330,000 compounds, 0.31% hits; cell surface uPA generation assay, qHTS; AID 540303; active = well fitted inhibition curve with a large enough effect; inconclusive = small, poorly fitted or top-dose-only effect; inactive = no such curve, though single readings can be large or run the other way; tested in mouse RAW 264.7 cells; also: potency is read from the fitted curve at half-maximal effect; % is scaled to controls: 0 for no effect and ±100 for the full control effect; nearly all actives have a fitted effect of over 55% in size
Starred values were filed as active, the others as inactive; ? = inconclusive; · = no result given; ! = repeats disagree; [ ] = dose if it differs, or a comment. Unless noted, calls follow the shape of the dose curve; as a rule, active = well fitted curve in the direction sought with a large enough effect; inconclusive = small, poorly fitted or top-dose-only effect, or another doubt; inactive = no such curve, though single readings can be large; an effect the other way counts as inactive or inconclusive.

SMILES | IL2 activator | Integrin act MD | Nrf2 activator | ALOX12 inh | uPA generation
COc1ccc(S(=O)(=O)NCC(=O)O)cc1OC | · | · | · | 57% | ·
CC(C)C(=O)NC(=S)/C=C1/N(C)c2ccccc2C1(C)C | -1 | -52% | 0% | 35µM* | -2%
COc1ccc(CNC(=O)c2cc3c(s2)CCN(C(=O)c2ccccc2)C3)cc1OC | · | · | · | 35% | ·
S=c1sscc1-c1ccccc1 | 0 | 0% | 4% | 5.6µM* | 0%
CCN(Cc1ccccc1)C(=O)/C=C/c1ccc(-c2ccccc2)s1 | · | · | · | 5% | ·
Cc1cccc(C(=O)NCCCN(C)CC(F)(F)F)n1 | · | · | · | 4% | ·
Cc1cccc2cc3c(nc12)SC(=NCC1CCCO1)N(Cc1ccco1)C3 (configuration not stated) | -4 | -42% | 10% | · | -8%
COc1ccc(Nc2cc(C)c3ccccc3n2)cc1 | -3 | 8% | 4% | ? | 0%
CCCc1cc(=O)[nH]c(SCC(=O)N2N=C(c3ccc(Cl)cc3)CC2c2ccco2)n1 (configuration not stated) | 0 | -4% | 4% | ? | 6%
Cc1ccc(C(C)C)c(OCCNCCc2ccccc2)c1 | -1 | -22% | -1% | 7.9µM* | -5%
COc1ccc(C(=O)N[C@@H]2CCC[C@@H]2C(=O)N2CCN(C(=O)c3ccco3)CC2)cn1 | · | · | · | 17% | ·
CCn1c(=O)c2cc(C(=O)NCCCOC)sc2c2ccccc21 | -4 | 20% | 4% | -10% | 5.6µM*
CCn1cc(C(=O)NC(=S)Nc2ccccc2[N+](=O)[O-])cn1 | -1 | 45% | 7% | ? | -8%
Cc1c(Cl)cccc1Nc1n[nH]c(=S)s1 | -4 | 31% | 0% | 22µM* | -3%
N#Cc1ccc2cc[nH]c2c1 | · | · | · | -24% | ·
COc1cc(C(=O)OCCc2cc3ccccc3c(=O)o2)cc(OC)c1OC | -1 | -28% | 13% | -25% | 1.1µM*
C=C(C)CN1CCN(c2nc3c(c(=O)[nH]c(=O)n3C)n2Cc2ccc(Br)cc2)CC1 | · | · | · | 12% | ·
O=C(NC(=S)NCc1ccco1)c1ccc(Br)cc1 | 0 | 0% | 11% | 16µM* | 4%
Cc1ccccc1C(=O)Nc1ccc2nc(N3CCN(C4CCCCC4)CC3)cc(C(=O)O)c2c1 | · | · | · | 6.3µM* | ·
CCC1=C(C(=O)OC)C(c2ccccc2F)N2C(CC(=O)NC3CC3)=CSC2=N1 (configuration not stated) | · | · | · | 63% | ·
Cc1ccc(-c2nnc(C3CN(C(=O)c4cnc(C)cn4)CC34CCOCC4)o2)cc1 (configuration not stated) | · | · | · | 22% | ·
CC(C)[C@H](NS(=O)(=O)c1ccccc1)C(=O)OCC(=O)N1N=C(c2ccc(Cl)cc2)CC1c1ccco1 (some centres not stated) | 0 | -40% | 24% | 40µM* | -5%
COC(=O)CC(NC(=S)NC(=O)c1ccccc1)c1ccc(Br)cc1 (configuration not stated) | 0 | -16% | 10% | 7.9µM* | -4%
COCc1c(C(=O)OCc2nc3ccsc3c(=O)[nH]2)oc2ccccc12 | 0 | 1.1µM* | 6% | -22% | 18%
FC(F)(F)c1ccccc1-c1nc(NCc2cccnc2)c2ccccc2n1 | · | · | · | 45µM* | ·
SMILES | IL2 activator | Integrin act MD | Nrf2 activator | ALOX12 inh | uPA generation
CCCN(CCC)CCCNC(=O)c1cc2c(=O)n(CC)c3ccccc3c2s1 | 0 | 10% | -3% | ? | -13%
Cc1nn(Cc2ccccc2F)c(C)c1NC(=O)NC1CCCCC1 | · | · | · | 23% | ·
COc1ccccc1C(=O)NCCOc1ccc(C(C)(C)C)cc1 | 0 | 8.9µM* | 3% | 13% | 0%
N#CC1(Br)C(=N)c2ccccc2CC12CCCCC2 (configuration not stated) | · | · | · | 0.56µM* | ·
Cc1ccc(C(=O)c2sc(Nc3cccc(Cl)c3C)nc2N)cc1 | · | · | · | 28µM* | ·
CCCNC(=S)NNC(=O)c1cccc(N(C)C)c1 | · | · | · | 13% | ·
COc1ccc(-c2nnc(N(C)C(=O)c3ccco3)s2)cc1OC | 0 | 19% | 3% | ? | -2%
CC(=O)Oc1c(Cl)c(N2CCOCC2)c(OC(C)=O)c2ccccc12 | -2 | -37% | 16µM* | 0% | -4%
COc1ccc2c(c1)CC/C(=C/c1cc(OC)c(OC)c(OC)c1)C2=O | -1 | -28% | 25% | 19% | -1%
CCOc1cc(/C=N/Nc2ccc(S(=O)(=O)Nc3ccccc3C(=O)O)cc2[N+](=O)[O-])cc(Cl)c1O | 1 | -21% | 0% | 35µM* | ·
c1ccc(C[n+]2cccc3c4ccccc4ccc32)cc1 | -1 | -49% | 0% | 21% | -16%
Cc1cc(CNC(=O)c2cc(-c3ccc(CO)cc3)cc3c2OCCN3C)no1 | · | · | · | -4%[176 µM] | ·
CC(=O)c1ccc(NC(=O)NC(=O)c2ccc(Cl)cc2)cc1 | · | · | · | 9% | ·
CCCCn1c(-c2csc(C(C)C)c2)n[nH]c1=S | -1 | 2% | 1% | ? | 10%
O=C(Nc1nc2ccc(F)cc2s1)c1ccc([N+](=O)[O-])o1 | -1 | -46% | 3.2µM* | -3% | ·
Cc1ccc(C(=O)OCC(=O)Nc2sc3c(c2C#N)CCCC3)cc1NC(=O)c1ccco1 | 3 | 8% | 3% | 35µM* | -1%
CC(C)OC(=O)c1cccc2c1C(=O)c1ccccc1-2 | -2 | 13% | 11µM* | 0% | -5%
COc1cc(OC)c(C2=NOC(C(=O)NCc3cccnc3)C2)cc1Cl (configuration not stated) | 1 | ? | 4% | -4% | 10µM*
CCc1noc2ncnc(N3CCCC(C(=O)NCc4ccccc4Cl)C3)c12 (configuration not stated) | · | · | · | -29% | ·
Cc1cccc(C(=O)N=c2c(C#N)cc3c(=O)n4cccc(C)c4nc3n2Cc2ccco2)c1 | 0 | 9% | 6% | 35µM*! | -5%
CC(NC(=O)c1ccccc1NC(=O)CSc1nncn1-c1ccccc1F)c1ccccc1 (configuration not stated) | · | · | · | -2% | ·
Cc1cccc(C)c1NS(=O)(=O)c1ccc(S(=O)(=O)N2CCCC2)cc1 | · | · | · | -6% | ·
Cc1nnc(N2C(=O)C(O)=C(C(=O)c3ccco3)C2c2ccc(C(C)(C)C)cc2)s1 (configuration not stated) | 0 | -7% | 0% | 7.9µM* | -2%
CC(=O)Nc1ccc(/C=C2\Sc3ccccc3C2=O)cc1 | 0 | 5% | 5% | 3% | 0%
COc1cc(Cl)cc(C(c2c(C(=O)O)[nH]c3ccccc23)c2c(C(=O)O)[nH]c3ccccc23)c1O | 0 | -34% | 0% | 16µM* | 0%
Cc1ccc(S(=O)(=O)N2CCc3ccccc3CC2)cc1 | -1 | -7% | 3% | 1% | -14%
O=[N+]([O-])c1ccc(N/N=C/c2ccccc2O)cc1 | 1 | -6% | 14% | 3% | 1%
C/C(=N\Nc1ccc(F)cc1F)c1ccccc1O | 0 | -20% | 27% | ? | -2%
